Results: PubChem BioAssay AID1159580 (chemical genetic matrix, 2015)
About 2,000 (36%) of roughly 5,500 compounds were called active. Roughly 18% stayed inconclusive and do not appear here. No stated cut-off is given here; in the data, active means normalized growth mostly below about 0.91 (no sharp cut-off); inconclusive means no clear call, values can overlap the other calls; inactive means mostly above about 0.92. This is one part of the list.

Assay: chemical genetic growth profiling, strain panel (AID 1159580);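 further: tested at 20 µM; growth read once vehicle control cultures reached saturation at 30 °C; 1 = growth at the plate median or of vehicle wells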
Settings: growth OD

Measured: normalized growth

NC(=O)c1ccccc1O
inactive: S. cerevisiae deletion strains, locus YJR066W, strain TOR1, stronger effect = lower value 0.999 | S. cerevisiae deletion strains, locus YKL009W, strain mrt4, stronger effect = lower value 1.01 | S. cerevisiae deletion strains, locus YKL068W, stronger effect = lower value 0.995 | S. cerevisiae deletion strains, locus YKL085W, strain MDH1 (second series), stronger effect = lower value 1 | S. cerevisiae deletion strains, locus YKL085W, strain MDH1, stronger effect = lower value 1 | S. cerevisiae deletion strains, locus YKL160W, strain elf1, stronger effect = lower value 0.985 | S. cerevisiae deletion strains, locus YKL190W, strain CNB1, stronger effect = lower value 0.998 | S. cerevisiae deletion strains, locus YKR001C, strain vps1, stronger effect = lower value 1 | S. cerevisiae deletion strains, locus YKR026C, strain gcn3, stronger effect = lower value 0.971 | S. cerevisiae deletion strains, locus YKR091W, strain srl3, stronger effect = lower value 0.971 | S. cerevisiae deletion strains, locus YLL001W, strain dnm1, stronger effect = lower value 0.909 | S. cerevisiae deletion strains, locus YLL026W, stronger effect = lower value 0.993 | S. cerevisiae deletion strains, locus YLL041C, strain sdh2, stronger effect = lower value 0.969 | S. cerevisiae deletion strains, locus YLR027C, strain aat2, stronger effect = lower value 0.981 | S. cerevisiae deletion strains, locus YLR039C, strain RIC1, stronger effect = lower value 1 | S. cerevisiae deletion strains, locus YLR058C, strain SHM2, stronger effect = lower value 1.01 | S. cerevisiae deletion strains, locus YLR102C, strain apc9, stronger effect = lower value 1.01 | S. cerevisiae deletion strains, locus YLR113W, strain HOG1, stronger effect = lower value 0.999 | S. cerevisiae deletion strains, locus YLR221C, strain rsa3, stronger effect = lower value 1.03 | S. cerevisiae deletion strains, locus YLR258W, strain gsy2, stronger effect = lower value 0.988 | S. cerevisiae deletion strains, locus YLR262C, strain YPT6 (second series), stronger effect = lower value 0.947 | S. cerevisiae deletion strains, locus YLR262C, strain YPT6, stronger effect = lower value 0.986 | S. cerevisiae deletion strains, locus YLR268W, strain sec22, stronger effect = lower value 1.04 | S. cerevisiae deletion strains, locus YLR320W, strain mms22, stronger effect = lower value 0.996 | S. cerevisiae deletion strains, locus YLR330W, strain CHS5, stronger effect = lower value 1.01 | S. cerevisiae deletion strains, locus YLR342W, strain FKS1 (second series), stronger effect = lower value 1.02 | S. cerevisiae deletion strains, locus YLR342W, strain FKS1, stronger effect = lower value 0.978 | S. cerevisiae deletion strains, locus YLR357W, strain rsc2, stronger effect = lower value 0.952 | S. cerevisiae deletion strains, locus YLR370C, strain arc18, stronger effect = lower value 0.964 | S. cerevisiae deletion strains, locus YLR371W, strain rom2, stronger effect = lower value 1.01 | S. cerevisiae deletion strains, locus YLR384C, strain iki3, stronger effect = lower value 0.963 | S. cerevisiae deletion strains, locus YLR418C, strain cdc73, stronger effect = lower value 1.02 | S. cerevisiae deletion strains, locus YML016C, strain PPZ1, stronger effect = lower value 1 | S. cerevisiae deletion strains, locus YML032C, strain rad52, stronger effect = lower value 1.01 | S. cerevisiae deletion strains, locus YML120C, strain ndi1, stronger effect = lower value 0.954 | S. cerevisiae deletion strains, locus YML124C, strain tub3, stronger effect = lower value 1.01 | S. cerevisiae deletion strains, locus YMR058W, strain fet3, stronger effect = lower value 0.987 | S. cerevisiae deletion strains, locus YMR078C, strain ctf18, stronger effect = lower value 1 | S. cerevisiae deletion strains, locus YMR125W, strain sto1, stronger effect = lower value 0.962 | S. cerevisiae deletion strains, locus YMR129W, stronger effect = lower value 0.974 | S. cerevisiae deletion strains, locus YMR205C, strain PFK2, stronger effect = lower value 0.978 | S. cerevisiae deletion strains, locus YMR223W, strain ubp8, stronger effect = lower value 0.988 | S. cerevisiae deletion strains, locus YMR231W, strain pep5, stronger effect = lower value 0.965 | S. cerevisiae deletion strains, locus YMR307W, strain GAS1, stronger effect = lower value 1.03 | S. cerevisiae deletion strains, locus YNL067W, strain RPL9B, stronger effect = lower value 0.99 | S. cerevisiae deletion strains, locus YNL071W, strain lat1, stronger effect = lower value 0.974 | S. cerevisiae deletion strains, locus YNL183C, strain NPR1, stronger effect = lower value 0.985 | S. cerevisiae deletion strains, locus YNL209W, strain ssb2, stronger effect = lower value 0.98 | S. cerevisiae deletion strains, locus YNL233W, strain BNI4, stronger effect = lower value 1 | S. cerevisiae deletion strains, locus YNL248C, strain rpa49, stronger effect = lower value 0.982 | S. cerevisiae deletion strains, locus YNL250W, strain rad50, stronger effect = lower value 1 | S. cerevisiae deletion strains, locus YNL271C, strain bni1, stronger effect = lower value 1.02 | S. cerevisiae deletion strains, locus YNL298W, strain CLA4, stronger effect = lower value 1.02 | S. cerevisiae deletion strains, locus YNL307C, strain MCK1, stronger effect = lower value 1.02 | S. cerevisiae deletion strains, locus YNL322C, strain KRE1 (second series), stronger effect = lower value 0.954 | S. cerevisiae deletion strains, locus YNL322C, strain KRE1, stronger effect = lower value 0.998 | S. cerevisiae deletion strains, locus YNR049C, strain mso1, stronger effect = lower value 0.974 | S. cerevisiae deletion strains, locus YNR052C, strain pop2, stronger effect = lower value 1.01 | S. cerevisiae deletion strains, locus YOL006C, strain TOP1, stronger effect = lower value 0.998 | S. cerevisiae deletion strains, locus YOL012C, strain htz1 1.16 | S. cerevisiae deletion strains, locus YOL147C, strain pex11, stronger effect = lower value 1.01 | S. cerevisiae deletion strains, locus YOR001W, strain rrp6, stronger effect = lower value 0.957 | S. cerevisiae deletion strains, locus YOR061W, strain CKA2, stronger effect = lower value 1 | S. cerevisiae deletion strains, locus YOR069W, strain VPS5, stronger effect = lower value 1 | S. cerevisiae deletion strains, locus YOR070C, strain gyp1, stronger effect = lower value 1 | S. cerevisiae deletion strains, locus YOR080W, strain dia2, stronger effect = lower value 0.981 | S. cerevisiae deletion strains, locus YOR083W, strain WHI5, stronger effect = lower value 0.957 | S. cerevisiae deletion strains, locus YOR106W, strain vam3, stronger effect = lower value 0.94 | S. cerevisiae deletion strains, locus YOR136W, strain idh2, stronger effect = lower value 0.989 | S. cerevisiae deletion strains, locus YOR144C, strain elg1, stronger effect = lower value 1 | S. cerevisiae deletion strains, locus YOR184W, strain ser1, stronger effect = lower value 0.895 | S. cerevisiae deletion strains, locus YOR231W, strain MKK1, stronger effect = lower value 1.03 | S. cerevisiae deletion strains, locus YOR265W, strain rbl2, stronger effect = lower value 0.98 | S. cerevisiae deletion strains, locus YOR270C, strain vph1, stronger effect = lower value 0.963 | S. cerevisiae deletion strains, locus YOR290C, strain snf2, stronger effect = lower value 0.999 | S. cerevisiae deletion strains, locus YOR316C, strain cot1, stronger effect = lower value 1 | S. cerevisiae deletion strains, locus YPL051W, strain arl3, stronger effect = lower value 1.01 | S. cerevisiae deletion strains, locus YPL078C, strain atp4, stronger effect = lower value 0.94 | S. cerevisiae deletion strains, locus YPL106C, strain sse1, stronger effect = lower value 0.936 | S. cerevisiae deletion strains, locus YPL240C, strain hsp82, stronger effect = lower value 0.977 | S. cerevisiae deletion strains, locus YPL241C, strain CIN2, stronger effect = lower value 1.01 | S. cerevisiae deletion strains, locus YPL256C, strain CLN2, stronger effect = lower value 1.05 | S. cerevisiae deletion strains, locus YPR119W, strain clb2, stronger effect = lower value 0.999 | S. cerevisiae deletion strains, locus YPR141C, strain kar3, stronger effect = lower value 1.01 | S. cerevisiae deletion strains, locus YPR163C, strain tif3, stronger effect = lower value 1.01 | S. cerevisiae deletion strains, locus YPR167C, strain met16, stronger effect = lower value 1.01 | S. cerevisiae deletion strains, strain wtn01, stronger effect = lower value 1.03 | S. cerevisiae strains, strain wild type, stronger effect = lower value 1.01
